Bioassay records: PubChem, National Center for Advancing Translational Sciences (NCATS)
Compounds with a hit are over-represented: about 2.8% of the library has one in this group of screens.
D3 ag = agonists of human D3 dopamine receptor; P35462; D3R DiscoveRx beta-arrestin cells, luminescence, 90 min; max activation, %; 410,000 compounds, 0.58% hits; in the data active means max activation above about 30%; further: 0% is about no effect
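Agonist-mode cell screen: cells plated at 1500/well and incubated overnight at 37 °C, then exposed to library compounds for 90 min at 37 °C. Detection reagent was added for 30–60 min at room temperature, and luminescence was read.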
PI4K2A block = inhibitors of human PI4K2A. Q9BTU6. activity change, negative = inhibition, % at 76.9 µM. 420,000 compounds, 0.13% hits. purified PI4K2A, ADP-Glo luminescence, 1 h; hits give low values; in the data active means activity change below about -50%; inconclusive means mostly about -30% to -49%;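 further: -100% = wells without enzyme as full effect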
Target sequence (Q9BTU6 whole entry, looked up): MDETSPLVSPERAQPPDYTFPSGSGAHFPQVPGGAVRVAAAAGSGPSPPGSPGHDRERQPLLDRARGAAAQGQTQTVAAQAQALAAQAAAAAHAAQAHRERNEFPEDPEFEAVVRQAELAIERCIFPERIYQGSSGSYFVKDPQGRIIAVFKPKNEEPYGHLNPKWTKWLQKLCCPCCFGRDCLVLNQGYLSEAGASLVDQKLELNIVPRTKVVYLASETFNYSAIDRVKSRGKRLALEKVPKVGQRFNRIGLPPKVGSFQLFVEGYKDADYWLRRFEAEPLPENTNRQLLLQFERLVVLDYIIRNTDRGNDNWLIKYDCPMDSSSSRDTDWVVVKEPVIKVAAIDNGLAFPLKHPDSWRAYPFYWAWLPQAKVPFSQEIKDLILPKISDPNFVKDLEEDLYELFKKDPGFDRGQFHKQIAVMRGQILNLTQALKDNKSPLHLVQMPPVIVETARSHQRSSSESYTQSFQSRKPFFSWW
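PI4K2A activity was measured by ADP-Glo luminescence: enzyme (4 ug/mL stock) and phosphatidylinositol (1.2 mM stock) in Tris pH 7.5/MgCl2/EGTA/Triton X-100 buffer were reacted with ATP (300 microM stock) for one hour at ambient temperature.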
D3 antag = antagonists of human D3 dopamine receptor. AID 652054. 360,000 compounds, 2.5% hits. D3R cells, DiscoveRx beta-arrestin luminescence, antagonist mode; hits give low values. max response, negative = inhibition, %; in the data active means max response below about -50%; inconclusive means no clear call, values can overlap the other calls; further: on the % scale 0 is the no-effect control and ±100 the full control effect
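Cells plated overnight at 1500 cells/well, then exposed to library compounds with dopamine controls for 90 minutes at 37 degrees C. DiscoveRx reagent added for 30–60 minutes at room temperature; luminescence read, quantitative HTS format.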
RGS4 inh = human RGS4 inhibition; P49798; Transcreener GDP fluorescence polarization, RGS4-accelerated GTP hydrolysis; 390,000 compounds, 0.039% hits; Potency, µM (series often up to 114 µM), inactives show top-dose activity change, negative = inhibition, most hits filed as inhibitors; active means well fitted inhibition curve with a large enough effect; inconclusive means small, poorly fitted or top-dose-only effect; inactive means no such curve, though single readings can be large or run the other way; further: potency means the concentration at half of the fitted maximal effect; on the % scale 0 is the no-effect control and ±100 the full control effect; nearly all actives have a fitted effect of over 75% in size
Target sequence (P49798 whole entry, looked up): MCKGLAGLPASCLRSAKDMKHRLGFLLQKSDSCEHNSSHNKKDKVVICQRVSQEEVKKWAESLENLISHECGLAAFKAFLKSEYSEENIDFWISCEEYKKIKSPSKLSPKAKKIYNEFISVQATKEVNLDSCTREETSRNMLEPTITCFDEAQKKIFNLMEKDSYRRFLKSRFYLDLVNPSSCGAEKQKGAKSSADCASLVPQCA
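MLSMR compounds (23 nl, pin-transferred) preincubated 10 min at room temperature with a 500nM (2x) first reagent, then RGS4 at 900nM (2x) plus Transcreener GDP mix added; fluorescence polarization (620/688 nm) read before and after 90 min at 30 °C.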
Akt phos inh = blocks phosphorylation of Akt. activity change, % for hits at 50 µM. AID 651550. Neuro2A IGF-stimulated pAkt S473 HTRF, 20 min; hits give low values. 360,000 compounds, 0.32% hits; in the data active means activity change below about -80%; inconclusive means mostly about -51% to -80%; further: on the % scale 0 is the no-effect control and ±100 the full control effect
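Single-point screen (50 µM final compound) in Neuro2A cells stimulated 20 min with 6 nM IGF at 37 deg C. After lysis, Ser473-phosphorylated Akt read by HTRF (ex 330 nm, em 615/665 nm) as the 665/615 ratio.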
LDHA inh = LDHA (human) enzyme inhibition; P00338; purified LDHA, NADH/diaphorase-resazurin fluorescence; hits give low values; activity change, % (values are at about 110 or 230 µM); 480,000 compounds, 0.15% hits; AID 1347041; in the data active means activity change below about -30%; inconclusive means mostly about -25% to -30%;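 further: plate controls were DMSO wells for no effect and wells without enzyme for full effect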
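LDH5 2 nM; NADH 0.06 mM, pyruvate 0.2 mM; 200 mM Tris pH 7.4, EDTA, Tween-20; 5 min RT. Detection: diaphorase 0.133 mg/mL + resazurin 37 µM, fluorescence ex540/em590 at 0 and 20 min; normalized to enzyme-free and DMSO wells.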
* marks the source's active call; other numbers are inactive results; i = inactive; ? = inconclusive; / = no result given; ! = repeats disagree; [ ] = remark or other dose.

SMILES | D3 ag | PI4K2A block | D3 antag | RGS4 inh | Akt phos inh | LDHA inh
CC(NC(=O)CC12CC3CC(CC(C3)C1)C2)C1CC2CCC1C2 (configuration not stated) | / | / | / | / | / | 11
O=C1NC2(CCCCC2)C(=O)N1Cc1cc(F)cc2cccnc12 | / | / | / | / | / | 5
COc1cc(NC(C)CCCN)c2ncccc2c1 (configuration not stated) | 2 | ? | -68* | -6% | i | 2
CCOc1ccc(CNC(=O)CN(C(=O)C2=C(C)OCCS2)c2ccc(Cl)cc2)cc1OC | / | / | / | / | / | 7
O=C(Nc1ccccc1F)c1ccc(C(=O)c2ccccc2)cc1 | -10 | -5 | -73* | 25% | i | -8
Cc1cc(F)ccc1-c1cc(C(=O)NCC2CCCCC2)[nH]n1 | -18 | -4 | -28 | / | i | -1
Cc1ccc2cccc(NC(=O)COc3ccc(C)c(C)c3)c2n1 | / | / | / | / | / | -3
OCCC1CN(Cc2ccc3cc(Cl)ccc3n2)CCN1Cc1ccsc1 (configuration not stated) | -20 | -7 | ? | -53% | i | -8
COc1ccc(/C=C/c2nnc(Cc3ccccc3)o2)cc1 | / | / | / | / | / | -2
CCc1ccc(NS(=O)(=O)c2ccc(NC(C)=O)c(OC)c2)cc1 | / | / | / | / | / | -19
CCN1CCCC1CNC(=O)c1cc(NC(C)=O)c(N(C)C)cc1OC (configuration not stated) | -9 | 4 | -88* | 8% | i | -7
COc1ccccc1-c1cc2c(c3c1ccn3C)C1CCC2C1 (configuration not stated) | -7 | -7 | -8 | / | i | -2
COc1ccc(OCc2nnc(SC(C)C(=O)Nc3ccc(N4CCOCC4)cc3)n2C)cc1 (configuration not stated) | -11 | -7 | -77* | -6% | i | -2
Cc1ccc(NC(=S)NNc2ncc(C(F)(F)F)cc2Cl)cc1 | -36 | 2 | -68* | -17% | i | -8
CCNC(=O)C1(C)CCN(C(=O)c2ccc3c(c2)CCO3)C1 (configuration not stated) | 1 | -1 | -51* | / | i | -4
Cc1ccc(C)c(SCC(=O)NNC(=O)c2ccccc2)c1 | 19 | -6 | 4 | -4% | i | -2
Cn1cccc1C(=O)NC(=O)COC(=O)c1ccc(S(C)(=O)=O)c([N+](=O)[O-])c1 | -13 | -1 | -77* | -3% | i | 3
COC(=O)c1ccc(COC(=O)c2ccc(Cl)cc2O)cc1 | / | / | / | / | / | 2
Cc1ccc(NC(=O)CSc2nnc(CSc3nc(C)cc(C)n3)n2Cc2ccco2)c(C)c1 | -5 | -3 | -5 | -37% | i | -4
Cc1ccc(NC(=O)C2(C)CCN2C(=O)CC(c2ccccc2)c2ccccc2)cc1 (configuration not stated) | 67* | -2 | -25 | / | i | -1
O=C(COC(=O)c1cccc(-n2cnnn2)c1)c1ccc(F)cc1 | -7 | 0 | 8 | 15% | i | 0
COc1ccc(C2=NOC(C(=O)NCC(C)C)C2)cc1 (configuration not stated) | -2 | 6 | -90* | -8% | / | -10
O=S(=O)(NCC1CC1)c1ccc2ccccc2c1 | / | / | / | / | / | 0
COc1ccc(OCC(=O)Nc2c(C(=O)N3CCN(c4ccccc4)CC3)oc3ccccc23)cc1 | 89* | 3 | / | -6% | / | 8
O=[N+]([O-])c1ccc(/C=N\O)o1 | -3 | -2 | / | / | / | /
SMILES | D3 ag | PI4K2A block | D3 antag | RGS4 inh | Akt phos inh | LDHA inh
Cc1cc(C)nc(S/C=C/C(=O)c2ccccc2F)n1 | -17 | -12 | -85* | ? | i | -2
CN(C)CC/C=C1\c2cc(Cl)ccc2Sc2cc(F)c(F)cc21 | -18 | 9 | -104* | -13% | i | 0
CCCn1nc(C(=O)N2CC(C(=O)N3CCOCC3)Oc3ccccc32)c2ccccc2c1=O (configuration not stated) | / | / | / | / | / | 4
C#CCN(C)CC/C=C1\c2ccccc2CSc2ccccc21 | -21 | -13 | -71* | 2%[11.4 µM] | i | -1
Cc1ccccc1C(c1ncccc1C)N(C)C(=O)C1CCN(CCOc2ccc(Cl)cc2Cl)CC1 (configuration not stated) | 20 | -7 | -21 | / | i | 1
CC1(C)CC[C@]2(C(=O)O)CC[C@]3(C)C(=CC[C@@H]4[C@@]5(C)CC[C@H](O[C@@H]6O[C@H](C(=O)O)[C@@H](O)[C@H](O[C@@H]7OC[C@H](O)[C@H](O)[C@H]7O)[C@H]6O)C(C)(C)[C@@H]5CC[C@]43C)[C@@H]2C1 | -22 | 3 | -63* | -12% | i | 5
Cc1ccc(CCNS(=O)(=O)c2cnc[nH]2)cc1 | -4 | -1 | -66* | 5% | i | -3
CN1CCN(c2ccc(NS(=O)(=O)c3ccc(Cl)cc3)cn2)CC1 | -18 | 5 | ? | -8% | i | 3
Cc1cccc(NC(=O)C2=C(c3ccccc3)S(=O)(=O)CCO2)n1 | / | / | / | / | / | -3
O=C(NCCCN1CCOCC1)c1ccc2c(c1)N(Cc1cccc(Cl)c1)C(=O)c1ccccc1S2=O (configuration not stated) | -2 | 1 | -6 | -4%[56.9 µM] | i | 1
CC(C)=CCN1CCN(C/C(Cl)=C/c2ccccc2)CC1CCO (configuration not stated) | -19 | 0 | -63* | 0% | i | -4
Cc1ccc(/C=C/C(=O)N2CCCN(C(=O)/C=C/c3ccc(C)cc3)CC2)cc1 | -13 | -4 | -58* | -1% | i | -7
CC1CCN(S(=O)(=O)c2ccc(NC(=O)CN3CCCCCC3)cc2)CC1 | -21 | -1 | -2 | 1% | i | -2
Cc1c(C)c2ccc(OCC(=O)N3CC[C@@]4(O)CCCC[C@H]4C3)cc2oc1=O | 33* | -4 | 11 | 5% | i | -2
O=C(OCc1cn([C@@H]2C[C@H](c3ccc(Cl)cc3)N(C(=O)C3CCCCC3)C[C@H]2O)nn1)c1ccccc1 | 12 | 1 | -4 | / | i | -2
CCn1cc(C(=O)OCC(=O)OC2CC(C)CCC2C(C)C)c(=O)c2ccc(C)nc21 (configuration not stated) | -1 | 17 | -81* | -4% | i | 1
CC(C)OC(=O)CSc1nc2cc3c(cc2cc1C#N)OCO3 | -2 | 1 | 13 | -1% | -97%* | 7
CCN1CCC(NC(=O)Nc2ccccc2C(=O)OC)CC1 | -4 | -1 | 2 | 10% | i | -6
COc1cccc(-c2nn(-c3ccccc3)cc2C(=O)O)c1 | 2 | 4 | -4 | -6% | i | -6
CCC(C(=O)NCCc1ccc(C)cc1)n1nc(C)c2c(C)n(-c3ccccc3)nc2c1=O (configuration not stated) | -11 | -5 | -79* | -12% | i | 0
CCC(=O)Nc1ccc2oc(-c3ccc(OC)c(Cl)c3)nc2c1 | / | / | / | / | / | 2
COCCn1c(SCC(=O)Nc2cccc(C)c2C)nc2c(oc3ccccc32)c1=O | -1 | -66* | / | -9% | / | -2
